# Measured values: PubChem BioAssay AID1159580 (chemical genetic matrix, 2015)
# Several values for one entry are separate records, joined by “and”; a condition that tells them apart may be missing. Equal entries are not always repeated. Screen size: about 5,500 compounds; about 2,000 (36%) were called active. About 18% were inconclusive and are not listed. Some of the results follow. Values without a mark were called inactive. Rule as the data show it: active = normalized growth mostly below about 0.91 (no sharp cut-off); inconclusive = no clear call, values can overlap the other calls; inactive = mostly above about 0.92.
# Assay: chemical genetic growth profiling, strain panel (AID 1159580);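 also: tested at 20 µM; growth read once vehicle control cultures reached saturation at 30 °C; 1 = growth at the plate median or of vehicle wells; lower values mean less growth of the strain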
# Conditions: S. cerevisiae deletion strains, growth OD
smiles,measurement,setting,value
C=C[C@@](C)(O)CCC1C(=C)C[C@H](OC(C)=O)C2C(C)(C)CCCC12C (stereo partly specified),normalized growth,"locus YAL013W, strain DEP1, active compounds read low",1.01
same,normalized growth,"locus YAL021C, strain ccr4, active compounds read low",1.03
same,normalized growth,"locus YAL026C, strain drs2, active compounds read low",1.03
same,normalized growth,"locus YAL030W, strain snc1, active compounds read low",1.04
same,normalized growth,"locus YBL061C, strain skt5, active compounds read low",1.03
same,normalized growth,"locus YBR009C, strain hhf1, active compounds read low",1
same,normalized growth,"locus YBR021W, strain FUR4, active compounds read low",0.963
same,normalized growth,"locus YBR023C, strain chs3, active compounds read low",1.02
same,normalized growth,"locus YBR171W, strain sec66, active compounds read low",1.01
same,normalized growth,"locus YBR229C, strain ROT2, active compounds read low",0.972
same,normalized growth,"locus YBR231C, strain swc5, active compounds read low",1.05
same,normalized growth,"locus YBR279W, strain paf1, active compounds read low",1.02
same,normalized growth,"locus YCL011C, strain gbp2, active compounds read low",1.01
same,normalized growth,"locus YCL016C, strain dcc1, active compounds read low",1.01
same,normalized growth,"locus YCL029C, strain bik1, active compounds read low",0.981
same,normalized growth,"locus YCL061C, strain MRC1, active compounds read low",1.01
same,normalized growth,"locus YCL069W, strain vba3, active compounds read low",1.03
same,normalized growth,"locus YCR088W, strain abp1, active compounds read low",1.04
same,normalized growth,"locus YDL005C, strain med2, active compounds read low",1.04
same,normalized growth,"locus YDL035C, strain GPR1, active compounds read low",0.961
same,normalized growth,"locus YDL040C, strain nat1, active compounds read low",1.03
same,normalized growth,"locus YDL074C, strain BRE1, active compounds read low",0.956
same,normalized growth,"locus YDL101C, strain DUN1, active compounds read low",1.01
same,normalized growth,"locus YDL185W, strain tfp1, active compounds read low",0.952
same,normalized growth,"locus YDL192W, strain arf1, active compounds read low",0.976
same,normalized growth,"locus YDR001C, strain nth1, active compounds read low",1.03
same,normalized growth,"locus YDR069C, strain doa4, active compounds read low",1.07
same,normalized growth,"locus YDR101C, strain arx1, active compounds read low",0.977
same,normalized growth,"locus YDR137W, strain rgp1, active compounds read low",0.99
same,normalized growth,"locus YDR150W, strain NUM1, active compounds read low",1.07
same,normalized growth,"locus YDR159W, strain sac3, active compounds read low",1.02
same,normalized growth,"locus YDR162C, strain NBP2, active compounds read low",0.965
same,normalized growth,"locus YDR195W, strain ref2",1.06
same,normalized growth,"locus YDR297W, strain sur2, active compounds read low",1.05
same,normalized growth,"locus YDR318W, strain mcm21, active compounds read low",1.01
same,normalized growth,"locus YDR334W, strain swr1, active compounds read low",1.04
same,normalized growth,"locus YDR335W, strain msn5, active compounds read low",1.03
same,normalized growth,"locus YDR388W, active compounds read low",1
same,normalized growth,"locus YDR392W, strain spt3, active compounds read low",0.562 (active)
same,normalized growth,"locus YDR502C, strain sam2, active compounds read low",1.03
same,normalized growth,"locus YEL003W, strain gim4, active compounds read low",1.02
same,normalized growth,"locus YEL037C, strain rad23, active compounds read low",1.02
same,normalized growth,"locus YEL061C, strain CIN8 (second series), active compounds read low",1.03
same,normalized growth,"locus YER015W, strain faa2, active compounds read low",1.02
same,normalized growth,"locus YER016W, strain bim1, active compounds read low",1.03
same,normalized growth,"locus YER110C, active compounds read low",0.978
same,normalized growth,"locus YER111C, strain swi4, active compounds read low",1.02
same,normalized growth,"locus YER155C, strain BEM2 (second series), active compounds read low",0.989
same,normalized growth,"locus YER155C, strain BEM2, active compounds read low",0.999
same,normalized growth,"locus YER167W, strain BCK2, active compounds read low",1.01
same,normalized growth,"locus YFR010W, strain ubp6, active compounds read low",1.05
same,normalized growth,"locus YGL078C, strain dbp3, active compounds read low",1.03
same,normalized growth,"locus YGL086W, strain mad1, active compounds read low",1.02
same,normalized growth,"locus YGL167C, strain pmr1, active compounds read low",1.01
same,normalized growth,"locus YGL173C, strain kem1, active compounds read low",1.04
same,normalized growth,"locus YGL227W, strain vid30, active compounds read low",1.03
same,normalized growth,"locus YGL240W, strain doc1, active compounds read low",1.01
same,normalized growth,"locus YGL248W, strain PDE1, active compounds read low",1.02
same,normalized growth,"locus YGL253W, strain hxk2, active compounds read low",1.03
same,normalized growth,"locus YGR135W, strain pre9, active compounds read low",1.08
same,normalized growth,"locus YGR252W, strain gcn5, active compounds read low",1.09
same,normalized growth,"locus YHR013C, strain ard1, active compounds read low",1.02
same,normalized growth,"locus YHR027C, strain rpn1, active compounds read low",1.04
same,normalized growth,"locus YHR030C, strain SLT2, active compounds read low",0.929
same,normalized growth,"locus YHR079C, strain IRE1 (second series), active compounds read low",0.982
same,normalized growth,"locus YHR079C, strain IRE1, active compounds read low",0.961
same,normalized growth,"locus YHR094C, strain hxt1, active compounds read low",0.985
same,normalized growth,"locus YHR129C, strain ARP1, active compounds read low",1
same,normalized growth,"locus YHR142W, strain chs7, active compounds read low",1
same,normalized growth,"locus YHR200W, strain rpn10, active compounds read low",1.01
same,normalized growth,"locus YIL066C, strain RNR3, active compounds read low",0.965
same,normalized growth,"locus YIL073C, strain SPO22, active compounds read low",0.984
same,normalized growth,"locus YIL125W, strain kgd1, active compounds read low",0.976
same,normalized growth,"locus YIR030C, strain dcg1, active compounds read low",0.995
same,normalized growth,"locus YJL092W, strain hpr5, active compounds read low",1.03
same,normalized growth,"locus YJL095W, strain BCK1 (second series), active compounds read low",1.03
same,normalized growth,"locus YJL095W, strain BCK1, active compounds read low",1.06 and 0.951
same,normalized growth,"locus YJL115W, strain asf1, active compounds read low",1.03
same,normalized growth,"locus YJL129C, strain trk1, active compounds read low",0.995
same,normalized growth,"locus YJL134W, strain LCB3, active compounds read low",1
same,normalized growth,"locus YJL154C, strain vps35, active compounds read low",1.03
same,normalized growth,"locus YJL164C, strain tpk1, active compounds read low",0.988
same,normalized growth,"locus YJL166W, strain qcr8, active compounds read low",0.982
same,normalized growth,"locus YJL168C, strain set2, active compounds read low",1
same,normalized growth,"locus YJL187C, strain SWE1 (second series), active compounds read low",1.03
same,normalized growth,"locus YJL187C, strain SWE1, active compounds read low",1.02
same,normalized growth,"locus YJR066W, strain TOR1, active compounds read low",0.931
same,normalized growth,"locus YJR075W, strain HOC1, active compounds read low",1.03
same,normalized growth,"locus YKL009W, strain mrt4, active compounds read low",0.956
same,normalized growth,"locus YKL068W, active compounds read low",0.975
same,normalized growth,"locus YKL085W, strain MDH1 (second series), active compounds read low",0.977
same,normalized growth,"locus YKL085W, strain MDH1, active compounds read low",0.977
same,normalized growth,"locus YKL160W, strain elf1, active compounds read low",0.995
same,normalized growth,"locus YKR001C, strain vps1, active compounds read low",0.993
same,normalized growth,"locus YKR026C, strain gcn3, active compounds read low",1.03
same,normalized growth,"locus YKR091W, strain srl3, active compounds read low",1.03
same,normalized growth,"locus YLL001W, strain dnm1, active compounds read low",0.988
same,normalized growth,"locus YLL026W, active compounds read low",1.03
same,normalized growth,"locus YLL041C, strain sdh2, active compounds read low",1.02
same,normalized growth,"locus YLR027C, strain aat2, active compounds read low",0.992
same,normalized growth,"locus YLR039C, strain RIC1, active compounds read low",1.05
same,normalized growth,"locus YLR058C, strain SHM2, active compounds read low",1
same,normalized growth,"locus YLR102C, strain apc9, active compounds read low",0.995
same,normalized growth,"locus YLR113W, strain HOG1, active compounds read low",0.902
same,normalized growth,"locus YLR221C, strain rsa3, active compounds read low",1.03
same,normalized growth,"locus YLR258W, strain gsy2, active compounds read low",1.03
same,normalized growth,"locus YLR262C, strain YPT6 (second series), active compounds read low",0.978
same,normalized growth,"locus YLR268W, strain sec22, active compounds read low",0.975
same,normalized growth,"locus YLR320W, strain mms22, active compounds read low",1.03
same,normalized growth,"locus YLR330W, strain CHS5, active compounds read low",1
same,normalized growth,"locus YLR342W, strain FKS1 (second series), active compounds read low",1.04
same,normalized growth,"locus YLR342W, strain FKS1, active compounds read low",1.03
same,normalized growth,"locus YLR357W, strain rsc2, active compounds read low",1.01
same,normalized growth,"locus YLR370C, strain arc18, active compounds read low",1.02
same,normalized growth,"locus YLR371W, strain rom2, active compounds read low",1.02
same,normalized growth,"locus YLR384C, strain iki3, active compounds read low",1.03
same,normalized growth,"locus YLR418C, strain cdc73, active compounds read low",0.98
same,normalized growth,"locus YML016C, strain PPZ1, active compounds read low",0.999
same,normalized growth,"locus YML032C, strain rad52, active compounds read low",0.976
same,normalized growth,"locus YML120C, strain ndi1, active compounds read low",0.984
same,normalized growth,"locus YML124C, strain tub3, active compounds read low",1
same,normalized growth,"locus YMR058W, strain fet3, active compounds read low",1.04
same,normalized growth,"locus YMR078C, strain ctf18, active compounds read low",0.987
same,normalized growth,"locus YMR125W, strain sto1, active compounds read low",1.05
same,normalized growth,"locus YMR129W, active compounds read low",1.02
same,normalized growth,"locus YMR205C, strain PFK2, active compounds read low",0.958
same,normalized growth,"locus YMR223W, strain ubp8, active compounds read low",0.986
same,normalized growth,"locus YMR231W, strain pep5, active compounds read low",1.04
same,normalized growth,"locus YMR307W, strain GAS1, active compounds read low",0.912
same,normalized growth,"locus YNL067W, strain RPL9B, active compounds read low",1.04
same,normalized growth,"locus YNL071W, strain lat1, active compounds read low",0.928
same,normalized growth,"locus YNL153C, strain GIM3, active compounds read low",1.02
same,normalized growth,"locus YNL183C, strain NPR1, active compounds read low",0.918
same,normalized growth,"locus YNL209W, strain ssb2, active compounds read low",1.03
same,normalized growth,"locus YNL233W, strain BNI4, active compounds read low",1.02
same,normalized growth,"locus YNL248C, strain rpa49, active compounds read low",1.03
same,normalized growth,"locus YNL250W, strain rad50, active compounds read low",0.989
same,normalized growth,"locus YNL271C, strain bni1, active compounds read low",1
same,normalized growth,"locus YNL298W, strain CLA4, active compounds read low",1
same,normalized growth,"locus YNL307C, strain MCK1, active compounds read low",0.996
same,normalized growth,"locus YNL322C, strain KRE1 (second series), active compounds read low",0.984
same,normalized growth,"locus YNR049C, strain mso1, active compounds read low",1.03
same,normalized growth,"locus YNR052C, strain pop2, active compounds read low",1.02
same,normalized growth,"locus YOL006C, strain TOP1, active compounds read low",1.02
same,normalized growth,"locus YOL012C, strain htz1",1.3
same,normalized growth,"locus YOL147C, strain pex11, active compounds read low",1
same,normalized growth,"locus YOR001W, strain rrp6, active compounds read low",1.02
same,normalized growth,"locus YOR061W, strain CKA2, active compounds read low",0.971
same,normalized growth,"locus YOR069W, strain VPS5, active compounds read low",1.01
same,normalized growth,"locus YOR070C, strain gyp1, active compounds read low",1
same,normalized growth,"locus YOR080W, strain dia2, active compounds read low",1.04
same,normalized growth,"locus YOR083W, strain WHI5, active compounds read low",0.976
same,normalized growth,"locus YOR106W, strain vam3, active compounds read low",0.986
same,normalized growth,"locus YOR136W, strain idh2, active compounds read low",1.01
same,normalized growth,"locus YOR144C, strain elg1, active compounds read low",0.995
same,normalized growth,"locus YOR184W, strain ser1, active compounds read low",0.928
same,normalized growth,"locus YOR231W, strain MKK1, active compounds read low",0.917
same,normalized growth,"locus YOR265W, strain rbl2, active compounds read low",1.04
same,normalized growth,"locus YOR270C, strain vph1, active compounds read low",0.963
same,normalized growth,"locus YOR290C, strain snf2, active compounds read low",0.946
same,normalized growth,"locus YOR316C, strain cot1, active compounds read low",0.997
same,normalized growth,"locus YPL051W, strain arl3, active compounds read low",0.996
same,normalized growth,"locus YPL078C, strain atp4, active compounds read low",0.976
same,normalized growth,"locus YPL106C, strain sse1, active compounds read low",1.01
same,normalized growth,"locus YPL240C, strain hsp82, active compounds read low",1.02
same,normalized growth,"locus YPL256C, strain CLN2, active compounds read low",0.95
same,normalized growth,"locus YPR119W, strain clb2, active compounds read low",1
same,normalized growth,"locus YPR141C, strain kar3, active compounds read low",0.993
same,normalized growth,"locus YPR163C, strain tif3, active compounds read low",1.01
same,normalized growth,"locus YPR167C, strain met16, active compounds read low",0.996
same,normalized growth,"strain wtn01, active compounds read low",0.958
